The record followed here is the supplement of paper PMC10849652.

Of roughly 7,900 targets only a part is listed; those with a hit were picked by preference. About 0.6% of all pairs of compound and target were hits. Unmarked numbers belong to inactive results.

Sequence of UniProt Q14442 (Q14442 whole entry, looked up): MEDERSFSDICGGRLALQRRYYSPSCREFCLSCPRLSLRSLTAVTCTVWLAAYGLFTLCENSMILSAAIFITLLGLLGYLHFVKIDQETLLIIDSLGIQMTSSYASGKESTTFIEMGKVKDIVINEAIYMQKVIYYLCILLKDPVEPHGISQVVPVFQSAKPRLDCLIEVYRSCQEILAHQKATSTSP
Sequence of UniProt Q86UU1 (Q86UU1 whole entry, looked up): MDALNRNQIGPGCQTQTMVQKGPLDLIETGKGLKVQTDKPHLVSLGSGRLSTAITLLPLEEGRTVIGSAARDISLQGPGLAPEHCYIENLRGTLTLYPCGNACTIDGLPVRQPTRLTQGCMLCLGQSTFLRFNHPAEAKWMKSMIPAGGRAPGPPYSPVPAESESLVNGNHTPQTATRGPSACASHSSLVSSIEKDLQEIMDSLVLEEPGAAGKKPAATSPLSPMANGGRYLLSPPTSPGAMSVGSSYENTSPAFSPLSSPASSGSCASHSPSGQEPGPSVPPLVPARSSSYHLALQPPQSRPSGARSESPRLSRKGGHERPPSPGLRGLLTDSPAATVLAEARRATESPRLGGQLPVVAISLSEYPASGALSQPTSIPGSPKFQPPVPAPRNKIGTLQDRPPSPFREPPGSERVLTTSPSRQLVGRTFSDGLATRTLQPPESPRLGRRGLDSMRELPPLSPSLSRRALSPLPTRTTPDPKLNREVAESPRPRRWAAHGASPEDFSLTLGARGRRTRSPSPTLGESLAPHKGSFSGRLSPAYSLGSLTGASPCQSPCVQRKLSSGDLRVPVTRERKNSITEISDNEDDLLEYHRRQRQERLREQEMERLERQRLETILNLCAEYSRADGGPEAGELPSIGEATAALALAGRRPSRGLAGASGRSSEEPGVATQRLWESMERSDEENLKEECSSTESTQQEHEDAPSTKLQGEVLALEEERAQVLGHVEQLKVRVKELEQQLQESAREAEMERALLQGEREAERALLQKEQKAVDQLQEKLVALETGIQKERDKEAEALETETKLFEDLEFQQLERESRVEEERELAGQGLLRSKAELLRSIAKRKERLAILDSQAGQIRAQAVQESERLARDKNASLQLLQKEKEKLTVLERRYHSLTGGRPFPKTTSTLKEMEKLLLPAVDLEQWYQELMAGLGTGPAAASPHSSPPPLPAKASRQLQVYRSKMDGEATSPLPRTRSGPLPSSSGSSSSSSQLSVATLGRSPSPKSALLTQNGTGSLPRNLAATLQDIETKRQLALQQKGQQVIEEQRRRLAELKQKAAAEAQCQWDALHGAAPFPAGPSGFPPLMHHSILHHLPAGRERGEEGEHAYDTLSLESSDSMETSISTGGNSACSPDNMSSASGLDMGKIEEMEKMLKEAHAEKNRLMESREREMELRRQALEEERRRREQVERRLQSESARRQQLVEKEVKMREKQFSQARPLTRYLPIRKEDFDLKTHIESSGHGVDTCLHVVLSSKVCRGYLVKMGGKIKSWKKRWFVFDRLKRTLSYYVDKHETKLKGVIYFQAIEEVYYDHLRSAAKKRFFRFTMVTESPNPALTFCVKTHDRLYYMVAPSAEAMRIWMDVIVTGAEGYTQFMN
Sequence of UniProt Q8N2W9 (Q8N2W9 whole entry, looked up): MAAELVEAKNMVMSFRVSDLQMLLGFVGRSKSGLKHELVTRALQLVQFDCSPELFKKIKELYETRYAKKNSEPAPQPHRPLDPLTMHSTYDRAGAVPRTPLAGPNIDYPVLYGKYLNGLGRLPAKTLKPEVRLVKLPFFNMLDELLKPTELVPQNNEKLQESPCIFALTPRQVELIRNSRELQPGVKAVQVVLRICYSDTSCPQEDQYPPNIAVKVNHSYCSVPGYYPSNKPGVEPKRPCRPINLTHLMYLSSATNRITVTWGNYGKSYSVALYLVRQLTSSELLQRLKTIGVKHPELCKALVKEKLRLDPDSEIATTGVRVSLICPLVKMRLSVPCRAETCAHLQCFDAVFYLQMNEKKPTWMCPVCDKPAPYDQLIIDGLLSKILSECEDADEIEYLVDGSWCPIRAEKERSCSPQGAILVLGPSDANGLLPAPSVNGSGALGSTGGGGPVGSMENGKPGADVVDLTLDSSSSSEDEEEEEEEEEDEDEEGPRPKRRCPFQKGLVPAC
Sequence of UniProt Q15126 (Q15126 whole entry, looked up): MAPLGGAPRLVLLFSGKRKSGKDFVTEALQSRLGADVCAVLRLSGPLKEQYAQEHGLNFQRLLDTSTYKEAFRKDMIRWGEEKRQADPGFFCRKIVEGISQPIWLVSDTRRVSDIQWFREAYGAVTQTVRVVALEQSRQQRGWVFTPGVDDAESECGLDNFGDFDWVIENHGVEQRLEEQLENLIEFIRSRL
Sequence of UniProt Q9BZL4 (Q9BZL4 whole entry, looked up): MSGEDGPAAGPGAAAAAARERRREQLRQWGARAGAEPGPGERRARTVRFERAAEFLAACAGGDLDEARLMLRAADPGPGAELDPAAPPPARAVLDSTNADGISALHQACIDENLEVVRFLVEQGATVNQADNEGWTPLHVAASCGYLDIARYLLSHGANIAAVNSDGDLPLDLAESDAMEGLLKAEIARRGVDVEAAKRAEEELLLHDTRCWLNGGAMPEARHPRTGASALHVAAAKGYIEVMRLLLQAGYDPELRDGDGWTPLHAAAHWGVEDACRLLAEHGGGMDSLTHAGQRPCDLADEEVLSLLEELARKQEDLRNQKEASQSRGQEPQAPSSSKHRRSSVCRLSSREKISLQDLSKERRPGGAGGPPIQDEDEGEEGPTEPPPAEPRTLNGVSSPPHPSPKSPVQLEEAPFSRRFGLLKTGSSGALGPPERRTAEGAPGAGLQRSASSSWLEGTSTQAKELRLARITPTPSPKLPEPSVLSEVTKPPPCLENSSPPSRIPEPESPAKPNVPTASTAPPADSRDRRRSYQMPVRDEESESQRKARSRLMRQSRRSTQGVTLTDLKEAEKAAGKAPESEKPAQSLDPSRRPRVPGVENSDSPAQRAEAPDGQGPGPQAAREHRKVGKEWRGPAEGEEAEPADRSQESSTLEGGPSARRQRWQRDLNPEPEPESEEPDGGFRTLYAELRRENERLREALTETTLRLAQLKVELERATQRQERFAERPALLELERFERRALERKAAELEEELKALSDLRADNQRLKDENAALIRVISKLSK
Sequence of UniProt Q14671 (Q14671 whole entry, looked up): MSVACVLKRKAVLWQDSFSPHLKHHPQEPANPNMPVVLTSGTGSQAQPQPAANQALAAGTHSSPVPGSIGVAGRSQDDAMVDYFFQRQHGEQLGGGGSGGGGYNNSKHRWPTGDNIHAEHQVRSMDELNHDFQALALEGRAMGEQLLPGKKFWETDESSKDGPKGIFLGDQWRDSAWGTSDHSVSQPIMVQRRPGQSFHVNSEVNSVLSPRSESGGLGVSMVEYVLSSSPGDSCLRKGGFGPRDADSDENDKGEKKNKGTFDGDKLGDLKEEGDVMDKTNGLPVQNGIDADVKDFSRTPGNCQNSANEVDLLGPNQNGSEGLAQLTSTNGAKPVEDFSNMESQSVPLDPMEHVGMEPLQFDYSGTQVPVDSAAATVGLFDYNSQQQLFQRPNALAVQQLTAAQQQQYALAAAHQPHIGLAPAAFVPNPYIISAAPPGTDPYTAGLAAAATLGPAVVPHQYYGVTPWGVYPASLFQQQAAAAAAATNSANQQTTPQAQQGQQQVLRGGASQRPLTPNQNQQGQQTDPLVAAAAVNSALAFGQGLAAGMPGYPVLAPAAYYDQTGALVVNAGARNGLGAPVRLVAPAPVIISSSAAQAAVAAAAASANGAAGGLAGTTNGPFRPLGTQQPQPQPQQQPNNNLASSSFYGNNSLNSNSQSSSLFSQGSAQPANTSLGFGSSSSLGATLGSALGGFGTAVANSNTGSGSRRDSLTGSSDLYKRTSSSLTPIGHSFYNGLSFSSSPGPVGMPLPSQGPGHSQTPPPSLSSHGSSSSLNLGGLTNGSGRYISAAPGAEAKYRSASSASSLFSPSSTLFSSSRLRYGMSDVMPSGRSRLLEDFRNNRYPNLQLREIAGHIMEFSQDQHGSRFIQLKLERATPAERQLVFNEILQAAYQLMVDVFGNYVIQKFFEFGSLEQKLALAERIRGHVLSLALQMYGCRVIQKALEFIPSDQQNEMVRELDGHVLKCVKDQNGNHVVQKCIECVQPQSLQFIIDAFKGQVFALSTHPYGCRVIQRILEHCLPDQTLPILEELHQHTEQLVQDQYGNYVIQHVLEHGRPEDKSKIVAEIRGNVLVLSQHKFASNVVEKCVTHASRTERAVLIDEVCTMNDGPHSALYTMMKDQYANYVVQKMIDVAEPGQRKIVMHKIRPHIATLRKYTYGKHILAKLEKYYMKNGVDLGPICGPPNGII
Sequence of UniProt P14618 (P14618 whole entry, looked up): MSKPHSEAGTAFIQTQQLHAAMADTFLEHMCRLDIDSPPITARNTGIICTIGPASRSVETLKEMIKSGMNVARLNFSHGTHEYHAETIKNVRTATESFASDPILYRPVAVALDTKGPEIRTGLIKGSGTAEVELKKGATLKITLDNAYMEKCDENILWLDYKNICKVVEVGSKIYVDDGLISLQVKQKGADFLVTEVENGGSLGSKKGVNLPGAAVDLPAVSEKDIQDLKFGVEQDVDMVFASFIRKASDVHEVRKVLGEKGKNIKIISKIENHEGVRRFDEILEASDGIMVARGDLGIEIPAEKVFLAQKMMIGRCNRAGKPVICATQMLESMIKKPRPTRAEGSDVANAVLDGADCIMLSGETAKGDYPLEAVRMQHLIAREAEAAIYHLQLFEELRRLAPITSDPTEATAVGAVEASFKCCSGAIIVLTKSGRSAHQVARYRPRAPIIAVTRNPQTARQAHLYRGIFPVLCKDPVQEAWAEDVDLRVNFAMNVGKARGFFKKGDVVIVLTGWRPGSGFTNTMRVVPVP

Compound in the first experiment: Cc1cc(Nc2cc(CN3CCOCC3)c3nc(C)c(Cc4ccc(Cl)cc4F)n3n2)n[nH]1 [gandotinib]
Kind of experiment: log2 fold change, soluble protein after heating vs DMSO (PISA); higher = thermal stabilisation; K562 cells, 10 uM, 30 min; active = over 0.2 and 3.5 SD of the protein, either way, in both replicates (recomputed). Summed up: (§1)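 K562 cells at 2×10^6 cells/mL were treated with 10 μM compound for 30 min. Aliquots were heated for 3 min across 48°C-58°C, pooled, and extracted in PBS with 0.5% NP-40 at 4°C; soluble protein was the supernatant after 21,000xg for 90 min. Soluble protein was quantified by TMTpro 16plex LC-MS/MS with channel sums equalised, and reported as log2 fold change in thermal stability against DMSO controls, with values from duplicates.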
With PMVK (UniProt Q15126), the log2 fold change is -0.705 (active).
As to PSMC1 (UniProt G3V4X1), the log2 fold change was 0.066.
In the case of PPP1R12C (UniProt Q9BZL4), the log2 fold change was -0.001.
Still for that read-out and setting: with PRR14L (UniProt Q5THK1) the figure was -0.084; with PUM1 (UniProt Q14671), 0.207.
Regarding PRKD2 (UniProt M0R346), the log2 fold change was 0.109.
For the target PHLDB1 isoform 2 (UniProt Q86UU1), the log2 fold change is -0.281.
Consider PKM isoform 2 (UniProt P14618), for which the log2 fold change is 0.131.
For PIGH (UniProt Q14442), the log2 fold change was 0.036.
On the same count and under the same terms, with POLB (UniProt P06746) the figure was 0.081; with PPP2R5B (UniProt Q15173), -0.277; with PTPA (UniProt A6PVN8), -0.048.
As to PIAS4 (UniProt Q8N2W9), the log2 fold change was -0.013.
Regarding PCF11 (UniProt O94913), the log2 fold change is -0.149.
On to POLR2E (UniProt P19388), for which the log2 fold change was 0.157.
For the target PIM1 isoform 2 (UniProt P11309), the log2 fold change is -0.084.
For PTEN isoform 2 (UniProt P60484), the log2 fold change was 0.312.

Compound in another experiment: Cc1cc(Nc2cc(N3CCN(C)CC3)nc(Sc3ccc(NC(=O)C4CC4)cc3)n2)n[nH]1 [tozasertib]
Described as above. The method in brief: as §1
As for PMVK (UniProt Q15126), the log2 fold change was -0.186.
Turning to PSMC3 (UniProt E9PLG2), the log2 fold change was -0.288.
As to PPP1R12C (UniProt Q9BZL4), the log2 fold change is 0.091.
Still for that read-out and setting: with PDE4A (UniProt P27815) the figure was 0.027.
As for PSMA3 (UniProt H0YJ03), the log2 fold change is -0.049.
As to PRR14L (UniProt Q5THK1), the log2 fold change is -0.247.
PUM1 (UniProt Q14671): the log2 fold change is 0.019.
Consider PHLDB1 isoform 2 (UniProt Q86UU1), for which the log2 fold change is -0.126.
As for PKM isoform 2 (UniProt P14618), the log2 fold change was 0.056.
On to PIGH (UniProt Q14442), for which the log2 fold change is 0.
Take POLB (UniProt P06746): the log2 fold change is 0.077.
On the same count and under the same terms, with PEX5 isoform 4 (UniProt P50542) the figure was -0.013.
PTPA (UniProt A6PVN8): the log2 fold change was -0.069.
The same measure, in the same setting: with PIAS4 (UniProt Q8N2W9) the figure was -0.009.
On the same count and under the same terms, as for PSMD8 (UniProt K7ERW6), the figure is -0.231; as for PCNX1 (UniProt Q96RV3), 0.071.
Turning to POLR2E (UniProt P19388), the log2 fold change is 0.02.
Still for that read-out and setting: as for PUF60 isoform 2 (UniProt Q9UHX1), the figure is 0.193.

Compound in the next experiment: Cc1cc(SCc2sc(-c3ccc(C(F)(F)F)cc3)nc2C)ccc1OCC(=O)O
The description is as above. Summed up:
as §1
With PMVK (UniProt Q15126), the log2 fold change was 0.333.
Take PSMC3 (UniProt E9PLG2): the log2 fold change is -0.101.
For the target PPP1R12C (UniProt Q9BZL4), the log2 fold change was 0.018.
Consider PCBP2 (UniProt F8VZX2), for which the log2 fold change is 0.065.
For the target PSMA3 (UniProt H0YJ03), the log2 fold change was -0.07.
Same read-out and setting: with PUM1 (UniProt Q14671) the figure was 0.203; with PHLDB1 isoform 2 (UniProt Q86UU1), 0.108; with PKM isoform 2 (UniProt P14618), 0.12.
Turning to PIGH (UniProt Q14442), the log2 fold change was 0.04.
Take POLB (UniProt P06746): the log2 fold change was -0.045.
Turning to PEX5 isoform 4 (UniProt P50542), the log2 fold change is -0.047.
With PPP2R5B (UniProt Q15173), the log2 fold change is -0.002.
Still for that read-out and setting: with PAN2 (UniProt Q504Q3) the figure was 0.299; with PTPA (UniProt A6PVN8), -0.203.
Regarding PIAS4 (UniProt Q8N2W9), the log2 fold change is 0.021.
Still for that read-out and setting: with POLR2E (UniProt P19388) the figure was 0.089; with PUF60 isoform 2 (UniProt Q9UHX1), 0.04.

Compound in a further experiment: Cc1ccc(-n2nc(C(C)(C)C)cc2NC(=O)Nc2ccc(OCCN3CCOCC3)c3ccccc23)cc1 [doramapimod]
Described as above. Summed up: as §1
Take PSMC3 (UniProt E9PLG2): the log2 fold change is -0.058.
On to PDE4DIP (UniProt E9PS60), for which the log2 fold change was 0.102.
Regarding PCBP2 (UniProt F8VZX2), the log2 fold change is -0.107.
Turning to PDE4A (UniProt P27815), the log2 fold change was 0.065.
Turning to PSMA3 (UniProt H0YJ03), the log2 fold change is 0.072.
With PUM1 (UniProt Q14671), the log2 fold change was 0.041.
On the same count and under the same terms, as for PHLDB1 isoform 2 (UniProt Q86UU1), the figure is 0.032; as for PKM isoform 2 (UniProt P14618), 0.029.
As for PIGH (UniProt Q14442), the log2 fold change is -0.062.
On to PPP2R5C isoform 2 (UniProt Q13362), for which the log2 fold change is 0.052.
As for PSD3 (UniProt Q9NYI0), the log2 fold change was -0.02.
On the same count and under the same terms, as for PIAS4 (UniProt Q8N2W9), the figure is 0.061; as for PSMD8 (UniProt K7ERW6), 0.066; as for PCF11 (UniProt O94913), 0.051.
Still for that read-out and setting: as for POLR2E (UniProt P19388), the figure is -0.078.
On to PSMA3 (UniProt G3V4X5), for which the log2 fold change was 0.149.
PTEN isoform 2 (UniProt P60484): the log2 fold change is 0.001.
Take PHC3 isoform 7 (UniProt Q8NDX5): the log2 fold change was 0.131.
